Experimental data as given in the supplement of paper PMC6555819.

Columns and labels:
Assay in all cases: PBM binding z-score (relative to random genomic background probes); higher = stronger binding; sequences stand for … in GC…GCGATTGACAGCGTAGAATGAAGG
[1] = system: FXR:RXRa (NR concentration 270 nM, RXRa partner concentration 90 nM)
How it was run: (§1)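 Each nuclear receptor dimer, without ligand, was incubated for 1 h on custom Agilent 4×180K protein-binding microarrays. Binding was detected with antibodies against each partner (one per run), and scanned fluorescence was regression-normalized. The binding z-scores are referenced to random human genomic background probes.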

[2] = system: LXRa:RXRa (NR concentration 270 nM, RXRa partner concentration 90 nM)
How it was run: as §1

[3] = system: LXRa homodimer (NR concentration 270 nM)
How it was run: as §1

[4] = system: LXRb:RXRa (NR concentration 270 nM, RXRa partner concentration 90 nM)
How it was run: as §1

[5] = system: LXRb homodimer (NR concentration 270 nM)
How it was run: as §1

[6] = system: PPARa:RXRa (NR concentration 270 nM, RXRa partner concentration 90 nM)
How it was run: as §1

[7] = system: PPARg:RXRa (NR concentration 180 nM, RXRa partner concentration 90 nM)
How it was run: as §1

[8] = system: PPARg:RXRa 270nM:90nM, anti-RXR (NR concentration 270 nM, RXRa partner concentration 90 nM)
How it was run: as §1

[9] = system: PPARg:RXRa 30nM:10nM, anti-RXR (NR concentration 30 nM, RXRa partner concentration 10 nM)
How it was run: as §1

[10] = system: PPARg:RXRa 90nM:30nM, anti-RXR (NR concentration 90 nM, RXRa partner concentration 30 nM)
How it was run: as §1

[11] = system: PPARg:RXRa DBDmut IVT, anti-RXR (DBD mutation: RXRa K156A/R161A, NR concentration 270 nM, RXRa partner concentration 90 nM)
How it was run: as §1

[12] = system: PPARg:RXRa IVT, anti-PPARg (NR concentration 270 nM, RXRa partner concentration 90 nM)
How it was run: as §1

[13] = system: PPARg DBDmut:RXRa IVT, anti-PPARg (DBD mutation: PPARg1 K132A/R137A, NR concentration 270 nM, RXRa partner concentration 90 nM)
How it was run: as §1

[14] = system: PPARg DBDmut IVT, anti-PPARg (DBD mutation: PPARg1 K132A/R137A, NR concentration 270 nM)
How it was run: as §1

[15] = system: PPARg homodimer (NR concentration 180 nM)
How it was run: as §1

[16] = system: PXR:RXRa (NR concentration 270 nM, RXRa partner concentration 90 nM)
How it was run: as §1

[17] = system: PXR homodimer (NR concentration 270 nM)
How it was run: as §1

[18] = system: RARa:RXR (NR concentration 270 nM, RXRa partner concentration 90 nM)
How it was run: as §1

[19] = system: RARa homodimer (NR concentration 270 nM)
How it was run: as §1

[20] = system: RARb:RXRa (NR concentration 270 nM, RXRa partner concentration 90 nM)
How it was run: as §1

Sequence	PBM binding z-score [1]	PBM binding z-score [2]	PBM binding z-score [3]	PBM binding z-score [4]	PBM binding z-score [5]	PBM binding z-score [6]	PBM binding z-score [7]	PBM binding z-score [8]	PBM binding z-score [9]	PBM binding z-score [10]	PBM binding z-score [11]	PBM binding z-score [12]	PBM binding z-score [13]	PBM binding z-score [14]	PBM binding z-score [15]	PBM binding z-score [16]	PBM binding z-score [17]	PBM binding z-score [18]	PBM binding z-score [19]	PBM binding z-score [20]
TAGCCTAGGTCATGTGCCAGTATACCACGCGAAC	4.24	3.24	0.572	2.7	0.626	3.58	2.79	2.86	0.838	2.06	1.78	3.01	0.0994	0.0439	1.55	1.53	-0.113	2.34	-0.178	3.74
CCTACTGGGCCAAAAAGGTCATTGAGGCCGATAA	3.73	4.24	2.98	4.11	0.134	4.69	3.3	3.92	1.27	3	3.53	3.88	-0.547	-0.0751	2.79	5.38	10.7	5.6	2.12	3.8
TAGCCTAGGTCAGGTCGGGCCAGTATACGCTATA	2.66	1.06	-0.52	0.724	-0.502	1.71	0.639	0.781	-0.544	0.204	0.315	1.69	-0.681	-1.44	0.477	1.51	-0.668	1.25	-1.19	3.24
CCTACTGGGACAAGGTCATTGATCAGTCAAAGCA	3.62	3.43	1.26	3.06	0.0323	4.22	4.54	4.7	1.99	3.78	3.79	4.66	-0.0252	-0.0828	2.28	3.8	1.59	3.89	0.375	3.26
ATACCAAGGTGATCGTGGGGTCGTTGATACTAAC	1.56	1.27	0.187	2.56	0.143	2.42	0.805	0.876	0.0671	0.468	0.765	1.54	0.837	0.583	1.5	3.05	1.11	2.65	0.577	1.33
AGAATGAGGTTAAGATCCGGGAAACAGAATACAT	2.5	1.75	-0.0766	1.58	-0.277	3.26	2.03	1.97	0.812	1.72	2.97	2.71	1.45	0.576	0.097	0.953	0.0989	2	0.396	1.88
TGTCAAAGTTCAAAGGAAACGTAAGTATCCACAC	6.34	5.91	3.73	3.56	1.37	4.94	7.64	7.15	4.84	6.6	-0.506	3.75	1.36	1.26	2.31	4.33	1.78	3.21	1.06	4.95
AAATGTAGGTTATCGGGTCATTCAGTTTGCGCAT	3.38	3.09	1.81	2.9	0.806	5.21	7.59	6.43	4.76	6.15	8.08	7.95	2.76	1.48	3	3.87	7.01	3.72	1.36	2.68
AGACTGAGGTTAAGATCAGGGAAACAGAATACAT	2.11	1.75	-0.133	1.6	-0.417	2.92	1.21	1.18	0.748	0.879	0.0393	0.554	-0.0816	-0.0692	0.531	0.903	0.258	1.84	-0.0293	1.7
TCTTGTAGATCAAGGGTTAAGAAAGCCGAAGCCT	0.439	0.813	-0.616	0.958	-0.606	3.12	5.36	6.4	5.41	7.18	1.55	2.33	0.632	-0.0594	1.12	0.471	-0.23	1.06	-0.354	0.694
CCTTACGGGTCAAGGTCATAGCACGGGTGGTACG	6.75	5.29	1.9	4.12	0.624	5.78	6.03	5.86	2.53	4.68	1.92	4.64	0.493	-0.425	2.88	5.05	1.3	5.28	0.441	5
ACTATTAGTTGAGTCGAGGGCAACCGATAGGTTG	0.84	0.505	0.226	0.34	0.349	0.703	0.466	0.452	0.0326	0.43	0.363	0.962	0.679	0.368	0.693	1.34	0.315	0.785	0.945	1.14
TCATATAGGTAGACAGGTGAAAGTCCGTAAGTTA	0.952	1.11	0.173	0.898	-0.226	1.32	0.974	2.5	3.79	3.27	3.02	1.33	1.18	0.507	1.25	0.852	0.981	0.512	1.24	0.76
ATATGTAGGTTAATGGTCATTCAGGTTGGTTCGC	0.826	1.09	0.821	1.24	0.469	4.6	7.74	7.54	6.76	7.88	7.35	7.31	4.17	3.57	2.47	1.23	0.787	0.723	1.49	1.45
CGACCAAGGTCAAAGGTCAGTGAAGAGATGACGG	8.72	6.8	3.14	6.54	1.18	7.07	11.3	9.46	9.86	10.4	4.11	6.17	1.79	0.574	5.46	7.16	1.55	9.08	2.47	5.95
TCTATTAGTTGATTAGGCCAACCGAAACAGCGGA	0.75	0.591	0.444	0.663	0.882	0.722	0.22	2.07	3.98	3.02	2.31	0.958	0.847	0.784	1.2	0.477	0.547	0.834	1.24	0.707
TCTATTAGTTGAAGGGCAACGGACGAGTCCGTTT	0.568	0.993	0.2	1.07	0.679	1.06	0.0889	2.19	3.6	2.89	2.22	0.812	0.14	0.912	0.894	0.785	1.18	0.778	0.625	1.76
GCGACTGGGGCATCAGCAAGTTACCATAACTTAA	-0.358	-0.587	-0.708	0.105	-0.805	0.514	0.866	1.08	-0.463	0.387	3.88	2.87	-1.33	-0.593	-0.528	-0.359	-0.789	-0.454	-0.707	0.453
CAAACTAGGTCAAGGTCATAGTCGGTTTGTGCCA	6.58	5.31	3.83	4.11	1.07	5.92	9.25	7.76	6.24	8	8.52	8.68	4.59	1.94	4.4	5.2	2.73	5.56	1.31	4.97
CGTCCAAGTTCAGCAGGTCAGTGAAAGCGACGTG	2.28	2.06	1.12	1.53	-0.267	2.49	0.395	1.17	-0.436	0.285	0.444	0.339	-0.163	-0.669	1.77	2.59	1.6	2.38	0.583	3.75
CAAACTAGGTCACCGGAAGGTCAACGTCCGCATG	6.21	6.05	4.21	4.6	1.1	6.13	9.54	8.04	5.72	7.83	8.78	8.78	2.66	1.2	6.53	5.79	1.29	7.37	2.46	5.38
TCTTGTAGATCAAAAGGAGGTTAAGAAAGATCGA	0.895	1.83	0.268	1.37	-0.229	1.81	0.335	2.02	2.91	2.36	1.99	1.45	0.192	0.409	0.066	0.871	0.0133	1.12	0.597	0.428
CAAACTTGGTCACCGGAAGGTCAAAGTCCGCATG	3.58	3.72	3.5	3.39	0.75	3.7	2.29	3	0.605	2.01	2.35	3.45	0.726	1.15	2.58	4.26	1.08	4.78	0.786	3.77
CCTAGCAGGCCAGGGTCACTGAAGCATTTCGCTT	2.08	1.76	-0.679	2.1	-1.29	3.35	0.613	1.95	-0.0383	1.16	0.0332	1.16	-1.43	-1.48	1.08	3.04	-0.468	3.83	-0.64	2.55
TCTAGCAGGCCAGAGGGTCACTCACGAGGTACGG	0.586	0.658	-0.609	1.13	-1.2	2.2	1.46	2.63	1.82	2.54	0.776	0.783	-0.376	-1.19	1.31	1.51	-0.605	2.52	-0.397	2.25
ACTAGTTGGTCAGCTGAGGTCACATACAATTCGG	2.13	2.95	2.7	3.37	0.543	3.41	1.77	1.98	0.658	1.17	1.59	2.44	0.89	0.482	2.09	5.26	1.85	4.17	0.305	3.4
